mut p53 react – re-activators of the mutant p53 pathway. SW480 PUMA-promoter luciferase, p53 mutant reactivation. activation, % at 9.98 µM. 28,000 tested, 1.5% active. AID 624151; in the data active = activation above about 52%; inconclusive = no clear call, values can overlap the other calls
STK33 inh – blocks human STK33 kinase activity; Q9BYT3; ADP-Glo luminescence, MBP substrate; inhibition, % at 12.5 µM; 27,000 tested, 0.44% active; in the data active = inhibition above about 20%; inconclusive = no clear call, values can overlap the other calls
ID4 binder – ID4 (human) binding; P47928; small molecule microarray, Flag-ID4 binding, fluorescence F/B; calls only; 31,000 tested, 1.2% active; call rule not given here;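 note: a binder raises fluorescence above local background on the spot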
Target sequence (P47928 whole entry, looked up): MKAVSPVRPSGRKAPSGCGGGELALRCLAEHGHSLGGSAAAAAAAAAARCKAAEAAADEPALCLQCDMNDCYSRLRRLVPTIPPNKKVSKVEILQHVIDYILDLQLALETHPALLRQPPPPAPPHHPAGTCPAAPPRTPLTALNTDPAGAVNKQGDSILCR
The depositor's hits bear a star. The list is not random: actives were taken first. Their share in the collection is about 2%.

`COC(=O)C1=CC(C(=O)c2ccccc2)=NN(c2ccccc2)C1C(=O)OC` (centres undefined) gave mut p53 react -3 and ID4 binder inactive.
Cc1ccc(NS(=O)(=O)c2cccc(C(=O)Nc3ccccc3C(=O)O)c2)cc1 was read as mut p53 react 3, STK33 inh -2 and ID4 binder active.
For O=C(NCc1ccccn1)C(=O)Nc1ccccc1F the results were mut p53 react 61*, STK33 inh -1 and ID4 binder inactive.
Screening O=C(O)c1ccc(Oc2ccccc2)cc1 returned STK33 inh -3.
COC(=O)c1c2oc(c1C(=O)OC)C(=O)N(C)Cc1cn(nn1)C[C@@H](C)NC(=O)N[C@H](CO)CC2 was read as ID4 binder inactive.
For Cc1ccc(NC(=O)CN(c2c(C)cccc2C)S(C)(=O)=O)cc1C the results were mut p53 react 4, STK33 inh -4 and ID4 binder inactive.
Screening CCN1C(=O)c2cccc3c(S(=O)(=O)N4CCCC4C(=O)O)ccc1c23 (centres undefined) returned mut p53 react -3, STK33 inh 0 and ID4 binder active.
`Cc1sc(NC(=O)c2cc(-c3ccccn3)nc3ccccc23)c(C(=O)NC2CCCCC2)c1C` gave mut p53 react -13, STK33 inh 0 and ID4 binder inactive.
`COc1ccc(C(C)=O)c(O)c1` gave mut p53 react 3, STK33 inh 2 and ID4 binder inactive.
For C[C@@H]1CN([C@H](C)CO)C(=O)c2cc(-c3cccc(F)c3)cnc2O[C@@H]1CN(C)C(=O)Nc1cc(F)ccc1F the results were mut p53 react 18 and ID4 binder inactive.
For COc1ccc2c(c1)c(=O)oc1c(C)c(OCC(=O)NCC3CCCO3)ccc12 (centres undefined) the results were mut p53 react 52*, STK33 inh 1 and ID4 binder inactive.
`CC(=O)c1c(O)cc(O[C@@H]2O[C@H](CO)[C@@H](O)[C@H](O)[C@H]2O)cc1O` gave mut p53 react 18 and STK33 inh 0.
O=C1c2oc3ccccc3c(=O)c2C(c2cccc(Oc3ccccc3)c2)N1CCCO (centres undefined) was read as mut p53 react 7, STK33 inh 2 and ID4 binder inactive.
Screening COc1ccc(CN(C)C[C@H]2Oc3c(NC(=O)Nc4ccc5c(c4)OCO5)cccc3C(=O)N([C@H](C)CO)C[C@@H]2C)cc1 returned mut p53 react 61* and ID4 binder inactive.
`C=CCNc1sc(C)nc1C(N)=O` gave STK33 inh 1.
`O=C(C1CCCO1)N1N=C(c2c(-c3ccccc3)c3cc(Cl)ccc3[nH]c2=O)CC1c1ccco1` (centres undefined) gave mut p53 react -20, STK33 inh 0 and ID4 binder inactive.
For C[C@H]1O[C@@H](O[C@H]2C[C@H]3C(=O)C[C@]4(C)C(=CCC5[C@@]6(C)CC[C@H](O[C@@H]7OC[C@@H](O)[C@H](O)[C@H]7O)[C@@](C)(C=O)C6CC[C@]54C)[C@@H]3CC2(C)C)[C@H](O)[C@@H](O)[C@@H]1O[C@@H]1O[C@H](C(=O)O)[C@@H](O)[C@H](O)[C@H]1O (some centres undefined) the results were mut p53 react 0, STK33 inh -2 and ID4 binder inactive.
`Cc1cc(C)c(C)c(Oc2coc3cc(OC(=O)CCN4C(=O)c5ccccc5C4=O)ccc3c2=O)c1` gave mut p53 react -14, STK33 inh 1 and ID4 binder inactive.
For Cc1c(C(=O)C2C(=O)C(=O)N(Cc3cccnc3)C2c2cccs2)cnn1-c1ccccc1 (centres undefined) the results were mut p53 react 43, STK33 inh 2 and ID4 binder inactive.
Screening CCc1cccc(OCC(=O)Nc2cc([N+](=O)[O-])ccc2O)c1 returned mut p53 react 74*, STK33 inh -3 and ID4 binder inactive.
`O=C(CCNc1ccc(Oc2ccccc2)cc1)c1ccco1` gave mut p53 react -9, STK33 inh -2 and ID4 binder inactive.
Cc1ccc(NC(=O)CSc2nc3ccccc3c(=O)n2-c2cccc(C(F)(F)F)c2)c(C)c1 was read as mut p53 react -2, STK33 inh -6 and ID4 binder inactive.
For COc1ccc2c(=O)c(-c3ccc(OC)c(OC)c3)coc2c1 the results were mut p53 react 124* and ID4 binder inactive.
For CNC[C@@H]1OCCCC[C@@H](C)Oc2ccc(NS(=O)(=O)c3cccs3)cc2C(=O)N([C@@H](C)CO)C[C@H]1C the results were mut p53 react -2 and ID4 binder active.
Screening COc1cc(OC)cc(-c2nnc(SCc3cccc(C(=O)O)c3)o2)c1 returned mut p53 react -4, STK33 inh 0 and ID4 binder inactive.
Screening CC(C)=CCc1c(O)c(CC=C(C)C)c2c(c1O)C(=O)CC(c1ccc(O)cc1O)O2 (centres undefined) returned mut p53 react -1, STK33 inh -4 and ID4 binder inactive.
For CC1CCc2c(sc(NC(=O)c3nc4ncccn4n3)c2C(N)=O)C1 (centres undefined) the results were mut p53 react 59*, STK33 inh 0 and ID4 binder inactive.
O=C1c2cccc3cccc(c23)C(=O)N1CCCSc1ncn[nH]1 was read as mut p53 react 45, STK33 inh 2 and ID4 binder inactive.
For O=c1c2ccccc2oc2ccc(O)cc12 the results were STK33 inh 17 and ID4 binder inactive.
`COc1cccc(OCCSc2nc(N)cc(N)n2)c1` gave mut p53 react 64*, STK33 inh 2 and ID4 binder inactive.
For C[C@H]1CCCCO[C@@H](CN(C)C(=O)c2ccncc2)[C@@H](C)CN([C@@H](C)CO)C(=O)c2cc(NS(=O)(=O)c3ccccc3)ccc2O1 the results were mut p53 react 0 and ID4 binder active.
Screening Cc1ccc(OCc2nc(N)nc(N(C)C)n2)cc1C returned mut p53 react inconclusive and ID4 binder inactive.
Cn1c(SCC(=O)Nc2ccc(Cl)cc2Cl)nnc1-c1ccc(Cl)cc1 was read as mut p53 react 4, STK33 inh 0 and ID4 binder inactive.
`Cc1[nH]c2ccccc2c1C(=O)CSc1nc2ccccc2o1` gave mut p53 react 31, STK33 inh 1 and ID4 binder inactive.
